Results reported in PubChem BioAssay (NCATS).
Records with an inconclusive call do not appear. The source made the active and inactive calls. Calls come from the whole dose curve; as a rule, active = well fitted cell-killing curve with a large enough effect; inconclusive = small, poorly fitted or top-dose-only effect, or effect the other way; inactive = flat fitted curve, though single readings scatter.

system: SKOV3; assay: Primary qHTS to identify gynecologic anti-cancer compounds using libraries of approved drugs and bioactive compounds (AID 1345084); settings: Gynecologic cancer cell panel viability, ATPlite luminescence, 48 h; series mostly up to 57.5 µM; activity change, negative = cytotoxicity: at the top concentration; note: nearly all actives have a fitted effect of over 55% in size
Method in brief: (§1)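 Cytotoxicity screen measuring ATP content by luciferase luminescence. Each compound is applied at five concentrations for 48 h at 37 C with 5% CO2.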
% is set by controls: 0 for no effect and ±100 for the full control effect.

Structure (SMILES) | activity change, negative = cytotoxicity
COC(=O)C1=C[C@@H](O)[C@@H](O)[C@H](O[C@@H]2O[C@H](COC(=O)/C=C/c3ccccc3)[C@@H](O)[C@H](O)[C@H]2O)C1 | 2.64% [at 25.3 µM] (inactive)
CC1=C2C3OC(=O)C(C)C3(O)CCC2(C)CCC1=O (configuration not stated) | 0% (inactive)
C=C(C)[C@@H]1CC[C@](C)(O)[C@@H](OC(=O)c2ccccc2)C1 | 11.5% (inactive)
C[C@@H]1O[C@@H](O[C@H]2[C@H](O)[C@@H](O)[C@H](OC[C@H]3O[C@@H](OC(=O)[C@]45CCC(C)(C)C[C@H]4C4=CCC6[C@@]7(C)C[C@H](O)[C@H](O[C@@H]8O[C@H](CO)[C@@H](O)[C@H](O)[C@H]8O)[C@@](C)(C(=O)O)C7CC[C@@]6(C)[C@]4(C)CC5)[C@H](O[C@@H]4O[C@H](CO)[C@@H](O)[C@H](O)[C@H]4O)[C@@H](O)[C@@H]3O)O[C@@H]2CO)[C@H](O)[C@H](O)[C@H]1O (some centres not stated) | 8.21% [at 6.55 µM] (inactive)
C[C@@H]1O[C@@H](O[C@H]2[C@H](O[C@H]3CC[C@@]4(C)C(CC[C@]5(C)C4CC=C4[C@@H]6CC(C)(C)CC[C@]6(C(=O)O)CC[C@]45C)[C@]3(C)CO)OC[C@H](O)[C@@H]2O)[C@H](O)[C@H](O[C@@H]2OC[C@@H](O)[C@H](O)[C@H]2O)[C@H]1O (some centres not stated) | -0.901% [at 11.6 µM] (inactive)
C=CCc1ccc(O[C@@H]2O[C@H](CO[C@@H]3O[C@H](CO)[C@@H](O)[C@H](O)[C@H]3O)[C@@H](O)[C@H](O)[C@H]2O)c(O)c1 | 3.2% [at 25.3 µM] (inactive)
CC(=O)N[C@H]1[C@H](O[C@H]2CC[C@@]3(C)C(CC[C@]4(C)C3CC=C3C5CC(C)(C)CC[C@]5(C(=O)O)[C@H](O[C@@H]5O[C@H](CO)[C@@H](O)[C@H](O)[C@H]5O)C[C@]34C)C2(C)C)O[C@H](CO[C@@H]2OC[C@H](O)[C@H](O)[C@H]2O[C@@H]2OC[C@@H](O)[C@H](O)[C@H]2O)[C@@H](O)[C@@H]1O (some centres not stated) | 13% [at 11.6 µM] (inactive)

system: Tov-21-G; assay: as above; settings: Gynecologic cancer cell panel viability, ATPlite luminescence, 48 h; series mostly up to 57.5 µM; activity change, negative = cytotoxicity: at the top concentration
Method in brief: as §1

Structure (SMILES) | activity change, negative = cytotoxicity | Potency
CC1(O)CCC2C(C(=O)O)=COC(OC3OC(CO)C(O)C(O)C3OC(=O)/C=C/c3ccc(O)cc3)C21 (configuration not stated) | 0.361% [at 25.3 µM] (inactive) | 
Cn1c(=O)c2nc(/C=C/c3cccc(Cl)c3)n(C)c2n(C)c1=O | 4.28% [at 116 µM] (inactive) | 
C=C1CCC2(OC1)OC1CC3C4CC=C5CC(O)CC(O[C@@H]6OC[C@@H](O)[C@H](O)[C@H]6O)C5(C)C4CCC3(C)C1(O)C2C (some centres not stated) | 3.07% [at 25.3 µM] (inactive) | 
COc1cc(C/C(=C/NC(C)=O)N(CC(=O)Cc2ccccc2)C(C)=O)cc2c1OCO2 | 7.84% [at 25.3 µM] (inactive) | 
CCOC(=O)c1ccnc(CNCC(=O)N(CC)CCN(C)C)c1 | -4.07% (inactive) | 
CC(=O)c1c(O)cc2cccc3c2c1CC(C)(O)O3 (configuration not stated) | -2.18% (inactive) | 
C/C=C(\C)C(=O)O[C@@H](C)[C@H]1CC[C@]2(O)C3CCC4C[C@@H](OC5CC(OC)C(OC6CC(OC)C(OC7CC(OC)C(OC8OC(C)C(OC9OC(CO)C(O)C(O)C9O)C(OC)C8O)C(C)O7)C(C)O6)C(C)O5)CC[C@]4(C)C3[C@H](O)[C@@H](O)[C@]12C (some centres not stated) | 13.7% [at 6.55 µM] (inactive) | 
C/C(=C\CCC(C(=O)O)C1CCC2(C)C3=C(CCC12C)C1(C)CCC(=O)C(C)(C)C1CC3)C(=O)O (configuration not stated) | -0.322% [at 25.3 µM] (inactive) | 
Cc1cc(C)cc(NC(=O)Cc2ccc(OC(C)(C)C(=O)O)cc2)c1 | -0.154% (inactive) | 
CC1CC(O)CC(C)(C)C1(O)CCO (configuration not stated) | -3.41% (inactive) | 
CC(C)(C)NCC(O)COc1cccc2c1CCCC2=O (configuration not stated) | 1.94% (inactive) | 
CC(CCC1C(C(=O)O)=CC(=O)CC1(C)C)O[C@@H]1O[C@H](CO)[C@@H](O)[C@H](O)[C@H]1O (some centres not stated) | 4.17% [at 38.5 µM] (inactive) | 
CN1CCC(c2c[nH]c3ccc(NC(=O)c4ccc(F)cc4)cc23)CC1 | 3.93% (inactive) | 
C=CC(C)(C)C1(CC2NC(=O)C3CCCN3C2=O)C(=O)Nc2cc3c(cc21)C=CC(C)(C)O3 (configuration not stated) | 1.34% [at 25.3 µM] (inactive) | 
CC1=C2C(=O)C=C(CO)[C@@H]2[C@H]2OC(=O)[C@H](C)[C@@H]2[C@@H](O)C1 | 8.81% (inactive) | 
NC(=O)c1cccc(-c2cc(O)cc(OC(=O)NC3CCCCC3)c2)c1 | -0.593% [at 25.3 µM] (inactive) | 
CC(=O)O[C@@H]1[C@@H](OC(=O)/C=C/c2ccccc2)[C@H](C)O[C@@H](O[C@H]2[C@@H]3C=CO[C@@H](O[C@@H]4O[C@H](CO)[C@@H](O)[C@H](O)[C@H]4O)[C@@H]3[C@@]3(CO)O[C@@H]23)[C@@H]1OC(C)=O | -1.29% [at 25.3 µM] (inactive) | 
CCOC(=O)c1ccc(N(C)c2csc(-c3ccccc3)n2)cc1 | -2.66% (inactive) | 
C[C@]12CCC(=O)C=C1[C@@H](O)C[C@@H]1[C@@H]2[C@@H](O)C[C@@]2(C)[C@H]1CC[C@]2(O)C(=O)CO | 1.59% (inactive) | 
C=C1CC23CC1(O)CCC2C1=CC2OC(=O)C(C)(C2O)C1C3C(=O)O (configuration not stated) | 6.13% [at 38.5 µM] (inactive) | 

Structure (SMILES) | activity change, negative = cytotoxicity | Potency
CCOc1c2c(c(OCC)c3ccccc13)C(=O)N(c1ccc(CC(=O)NS(=O)(=O)c3ccccc3)cc1)C2 | 0.0147% (inactive) | 
CCCC(N[C@@H](C)C(=O)N1[C@H](C(=O)O)C[C@@H]2CCCC[C@@H]21)C(=O)OCC (some centres not stated) | 0.014% (inactive) | 
CC(=O)OC[C@]12[C@H](OC(C)=O)C(=O)[C@@H]3[C@@H](OC(C)=O)[C@@]14O[C@@]3(C)COC(=O)c1cccnc1[C@@H](C)[C@H](C)C(=O)O[C@@H]([C@H](OC(C)=O)[C@@H]2OC(C)=O)[C@]4(C)O | 0.943% [at 25.3 µM] (inactive) | 
COCCN(C)Cc1ccc2nc3sc(C(=O)N(C)C4CCCCC4)cn3c2c1 | 5.35% (inactive) | 
COc1cccc(-c2ccc([C@@H](Oc3cc(-c4ccc(C[C@H](N)C(=O)O)cc4)nc(N)n3)C(F)(F)F)cc2)c1 | 4.21% (inactive) | 
CO[C@@H](Cc1ccc(OCCc2nc(-c3ccccc3)oc2C)c2ccsc12)C(=O)O | 1.57% (inactive) | 
O=C(O)[C@H]1CCCC[C@H]1C(=O)N1CCc2ccccc2[C@H]1CN1C(=O)c2ccccc2C1=O | -16% (inactive) | 
CO/N=C(/C(=O)N[C@@H]1C(=O)N2C(C(=O)O)=C(CSC(=O)c3ccco3)CS[C@H]12)c1csc(N)n1 |  | inactive
COc1cc(-c2cccc(O)c2)cc2c1OCO2 | 4.22% (inactive) | 
Cc1c(-c2ccnn2C)cc(C(=O)NCc2ccc(S(C)(=O)=O)cn2)c(=O)n1-c1cccc(C(F)(F)F)c1 |  | inactive
CNc1nc(Nc2cnn([C@H]3CCN(C4COC4)C[C@@H]3F)c2Cl)ncc1C(F)(F)F | -0.892% (inactive) | 
O=C(O)c1cc(O[C@@H]2O[C@H](CO[C@@H]3OC[C@@H](O)[C@H](O)[C@H]3O)[C@@H](O)[C@H](O)[C@H]2O)c2ccccc2c1O | 6% [at 25.3 µM] (inactive) | 
CC(C)(O)C1=CCC23COC(C2)C(O)(C(=O)O)CCC13 (configuration not stated) | 1.9% (inactive) | 
COC(=O)C1=C[C@@H](O)[C@@H](O)[C@H](O[C@@H]2O[C@H](COC(=O)/C=C/c3ccccc3)[C@@H](O)[C@H](O)[C@H]2O)C1 | -3.32% [at 25.3 µM] (inactive) | 
CC1=C2C3OC(=O)C(C)C3(O)CCC2(C)CCC1=O (configuration not stated) | 3.29% (inactive) | 
C=C(C)[C@@H]1CC[C@](C)(O)[C@@H](OC(=O)c2ccccc2)C1 | 0.983% (inactive) | 
C[C@@H]1O[C@@H](O[C@H]2[C@H](O)[C@@H](O)[C@H](OC[C@H]3O[C@@H](OC(=O)[C@]45CCC(C)(C)C[C@H]4C4=CCC6[C@@]7(C)C[C@H](O)[C@H](O[C@@H]8O[C@H](CO)[C@@H](O)[C@H](O)[C@H]8O)[C@@](C)(C(=O)O)C7CC[C@@]6(C)[C@]4(C)CC5)[C@H](O[C@@H]4O[C@H](CO)[C@@H](O)[C@H](O)[C@H]4O)[C@@H](O)[C@@H]3O)O[C@@H]2CO)[C@H](O)[C@H](O)[C@H]1O (some centres not stated) | 6.93% [at 6.55 µM] (inactive) | 
C[C@@H]1O[C@@H](O[C@H]2[C@H](O[C@H]3CC[C@@]4(C)C(CC[C@]5(C)C4CC=C4[C@@H]6CC(C)(C)CC[C@]6(C(=O)O)CC[C@]45C)[C@]3(C)CO)OC[C@H](O)[C@@H]2O)[C@H](O)[C@H](O[C@@H]2OC[C@@H](O)[C@H](O)[C@H]2O)[C@H]1O (some centres not stated) | -4.57% [at 11.6 µM] (inactive) | 
C=CCc1ccc(O[C@@H]2O[C@H](CO[C@@H]3O[C@H](CO)[C@@H](O)[C@H](O)[C@H]3O)[C@@H](O)[C@H](O)[C@H]2O)c(O)c1 | -2.05% [at 25.3 µM] (inactive) | 
CC(=O)N[C@H]1[C@H](O[C@H]2CC[C@@]3(C)C(CC[C@]4(C)C3CC=C3C5CC(C)(C)CC[C@]5(C(=O)O)[C@H](O[C@@H]5O[C@H](CO)[C@@H](O)[C@H](O)[C@H]5O)C[C@]34C)C2(C)C)O[C@H](CO[C@@H]2OC[C@H](O)[C@H](O)[C@H]2O[C@@H]2OC[C@@H](O)[C@H](O)[C@H]2O)[C@@H](O)[C@@H]1O (some centres not stated) | 0.549% [at 11.6 µM] (inactive) | 
